Common to all, as to parameters: species or system human, MV4-11 + K-562 + COLO205 + SK-N-BE2 + OVCAR-8
One assay deals with PRKCD. The settings on record: read-out: apparent Kd, n = 1.
The next assay concerns PRKCQ. The settings on record: read-out: apparent Kd, n = 1.
A further assay has as its system DYRK1A. The settings on record: read-out: apparent Kd, compound concentrations: 100 nM and 1000 nM (sheet 'Samples'), n = 1.
The next assay concerns PIP4K2C. The settings on record: read-out: apparent Kd, n = 1.
For the next assay, the system named is PLK4. To be noted: read-out: apparent Kd, n = 1.
The test system of the next assay is PRKD2. To be noted: read-out: apparent Kd, compound concentrations: 100 nM and 1000 nM (sheet 'Samples'), n = 1.
A further assay concerns RPS6KA6. To be noted: read-out: apparent Kd, n = 1.
The next assay deals with CDK7. To be noted: read-out: apparent Kd, n = 1.
The subject of another assay is CDKL5. To be noted: read-out: apparent Kd, compound concentrations: 100 nM and 1000 nM (sheet 'Samples'), n = 1.
Another assay deals with ERCC2. The settings on record: read-out: apparent Kd, n = 1.
The next assay relates to FER. The settings on record: read-out: apparent Kd, n = 1.
For another assay, the system named is PRKAA1. The settings on record: read-out: apparent Kd, n = 1.
Another assay relates to PTK2B. The settings on record: read-out: apparent Kd, n = 1.
The next assay relates to PTK2. The settings on record: read-out: apparent Kd, n = 1.
The next assay has as its system FLT3. To be noted: read-out: apparent Kd, compound concentrations: 100 nM and 1000 nM (sheet 'Samples'), n = 1.
The subject of a further assay is LATS1. The settings on record: read-out: apparent Kd, n = 1.
For another assay, the system named is MARK4. The settings on record: read-out: apparent Kd, n = 1.
The next assay concerns MYLK3. To be noted: read-out: apparent Kd, compound concentrations: 100 nM and 1000 nM (sheet 'Samples'), n = 1.
In the next assay the test system is PRKD3. The settings on record: read-out: apparent Kd, compound concentrations: 100 nM and 1000 nM (sheet 'Samples'), n = 1.
A further assay concerns STK10. The settings on record: read-out: apparent Kd; compound concentrations: 100 nM and 1000 nM (sheet 'Samples'), CATDS: 9.0871108796095092E-3; n = 1.
Where [1] appears, read: compound concentrations:100 nM and 1000 nM (sheet 'Samples').

Where two headings read alike, the source gives them in different places.

As to `NCC(NC(=O)c1cc(-c2cn[nH]c2)c(-c2ccnc3[nH]ccc23)s1)c1ccccc1.NCC(NC(=O)c1cc(-c2cn[nH]c2)c(-c2ccnc3[nH]ccc23)s1)c1ccccc1.O=C(O)C(F)(F)F.O=C(O)C(F)(F)F` (stereo not shown) [GSK1325775A], the potency estimated from few doses was 712 nM in the assay on PRKCD (compound concentrations: 100 nM and 1000 nM (sheet 'Samples'), CATDS: 4.2478831197515603E-2); 2040 nM in the assay on PRKCQ (compound concentrations: 100 nM and 1000 nM (sheet 'Samples'), CATDS: 3.02069836024773E-2).
With `CCn1c(-c2cccnc2O)nc2cnccc21` [SB-736715], the potency estimated from few doses in the assay on DYRK1A (CATDS: 1.19408465116969E-2) was 2220 nM; in the assay with PIP4K2C (compound concentrations: 100 nM and 1000 nM (sheet 'Samples'), CATDS: 1.9889508399788002E-2), 761 nM; in the assay with PLK4 (compound concentrations: 100 nM and 1000 nM (sheet 'Samples'), CATDS: 1.6109346407018599E-2) it was 1120 nM; with PRKCD (compound concentrations: 100 nM and 1000 nM (sheet 'Samples'), CATDS: 1.16308056787147E-2), 2390 nM; with PRKD2 (CATDS: 1.32694977387129E-2) it was 1700 nM; in the assay with RPS6KA6 (compound concentrations: 100 nM and 1000 nM (sheet 'Samples'), CATDS: 1.6792269740451799E-2), 1030 nM.
In the case of `Cc1ccccc1-n1ncc(C(=O)c2ccccc2)c1N` [RO1151248-000], the potency estimated from few doses is 492 nM in the assay on CDK7 (compound concentrations: 100 nM and 1000 nM (sheet 'Samples'), CATDS: 3.2970650229379797E-2); 2240 nM with CDKL5 (CATDS: 1.7260547192186899E-2); 462 nM in the assay with ERCC2 (compound concentrations: 100 nM and 1000 nM (sheet 'Samples'), CATDS: 3.4220969225155197E-2); 496 nM with FER (compound concentrations: 100 nM and 1000 nM (sheet 'Samples'), CATDS: 3.2819446415030699E-2); 946 nM with PLK4 (compound concentrations: 100 nM and 1000 nM (sheet 'Samples'), CATDS: 2.3524551530655802E-2); 1060 nM with PRKAA1 (compound concentrations: 100 nM and 1000 nM (sheet 'Samples'), CATDS: 2.2348662654876499E-2). The potency estimated from few doses in the assay on PRKCQ (compound concentrations: 100 nM and 1000 nM (sheet 'Samples'), CATDS: 1.77818646264679E-2) is 2020 nM; with PTK2B (compound concentrations: 100 nM and 1000 nM (sheet 'Samples'), CATDS: 3.03657064915384E-2) it was 568 nM; with PTK2 (compound concentrations: 100 nM and 1000 nM (sheet 'Samples'), CATDS: 2.47359073742957E-2) it was 848 nM; in the assay on RPS6KA6 (compound concentrations: 100 nM and 1000 nM (sheet 'Samples'), CATDS: 3.3090095643126802E-2), 489 nM.
On to `CC(=O)N[C@@H](Cc1ccc(OP(=O)(O)O)cc1)C(=O)N[C@H]1CCC(=O)N2CCC[C@@H](C(=O)NCc3ccc(Cl)cc3)N2C1=O` [RO0325308-000], for which the potency estimated from few doses in the assay on CDK7 (setting [1]) is 49.9 nM; in the assay with ERCC2 (setting [1]) it was 39.4 nM; in the assay on FER (setting [1]) it was 59.5 nM; with PIP4K2C (setting [1]) it was 1270 nM; in the assay on PLK4 (setting [1]) it was 637 nM; in the assay on PRKAA1 (setting [1]), 801 nM. In addition, the potency estimated from few doses in the assay on PRKCQ (setting [1]) is 785 nM; in the assay with PTK2B (setting [1]), 367 nM; with PTK2 (setting [1]), 652 nM; in the assay with RPS6KA6 (setting [1]), 620 nM.
As to `O=C(O)C(F)(F)F.O=C(O)C(F)(F)F.O=c1[nH]ccc2nc(N[C@@H]3CCCNC3)nc(Nc3ccc(S(=O)(=O)N4CCOCC4)cc3)c12.O=c1[nH]ccc2nc(N[C@@H]3CCCNC3)nc(Nc3ccc(S(=O)(=O)N4CCOCC4)cc3)c12` [GSK2177277A], the potency estimated from few doses with FER (compound concentrations: 100 nM and 1000 nM (sheet 'Samples'), CATDS: 8.2739447120601401E-3) was 507 nM; in the assay on FLT3 (CATDS: 9.0751024069003396E-3), 370 nM; with LATS1 (compound concentrations: 100 nM and 1000 nM (sheet 'Samples'), CATDS: 1.48300039917603E-2), 99 nM; in the assay on MARK4 (compound concentrations: 100 nM and 1000 nM (sheet 'Samples'), CATDS: 1.7623267984443299E-2), 68 nM; with MYLK3 (CATDS: 7.6821350503620796E-3) it was 670 nM; in the assay on PIP4K2C (compound concentrations: 100 nM and 1000 nM (sheet 'Samples'), CATDS: 6.0874593504341903E-3), 2140 nM. Moreover, the potency estimated from few doses in the assay on PLK4 (compound concentrations: 100 nM and 1000 nM (sheet 'Samples'), CATDS: 9.3439650172966598E-3) is 337 nM; in the assay with PRKAA1 (compound concentrations: 100 nM and 1000 nM (sheet 'Samples'), CATDS: 9.2771532951669705E-3), 345 nM; in the assay on PRKCD (compound concentrations: 100 nM and 1000 nM (sheet 'Samples'), CATDS: 1.08121865447726E-2) it was 219 nM; in the assay on PRKCQ (compound concentrations: 100 nM and 1000 nM (sheet 'Samples'), CATDS: 6.3096913927369299E-3), 1710 nM; in the assay on PRKD2 (CATDS: 1.40829388038229E-2), 112 nM; in the assay with PRKD3 (CATDS: 1.7898299297347601E-2), 65.9 nM. Besides, the potency estimated from few doses was 35.2 nM with PTK2B (compound concentrations: 100 nM and 1000 nM (sheet 'Samples'), CATDS: 2.4807788404782798E-2); 700 nM in the assay with PTK2 (compound concentrations: 100 nM and 1000 nM (sheet 'Samples'), CATDS: 7.5985318000446602E-3); 496 nM with RPS6KA6 (compound concentrations: 100 nM and 1000 nM (sheet 'Samples'), CATDS: 8.3254992837084908E-3); 369 nM in the assay on STK10.
Turning to `CCN(CC)Cc1ccc(Nc2nccc(-c3cnn4ncccc34)n2)cc1` [GW780056X], the potency estimated from few doses in the assay on CDK7 (compound concentrations: 100 nM and 1000 nM (sheet 'Samples'), CATDS: 2.0395381874141399E-2) is 1240 nM; in the assay on FLT3 (CATDS: 9.2784316233310501E-2), 48.8 nM; in the assay on PRKD2 (CATDS: 2.64855086193518E-2), 580 nM; with PRKD3 (CATDS: 3.09987339896893E-2), 398 nM.
Take `c1cnn2ncc(-c3ccnc(Nc4ccc5c(c4)OCCO5)n3)c2c1` [GW806290X]: the potency estimated from few doses is 94.8 nM with CDKL5 (CATDS: 7.1122593361459902E-2); 1020 nM with DYRK1A (CATDS: 2.4296257212368499E-2); 61.9 nM in the assay with FLT3 (CATDS: 9.3011022280108296E-2); 1690 nM with MYLK3 (CATDS: 2.0905091895042499E-2); 96.8 nM in the assay with PIP4K2C (compound concentrations: 100 nM and 1000 nM (sheet 'Samples'), CATDS: 7.0230989511161995E-2); 1650 nM in the assay on PRKCD (compound concentrations: 100 nM and 1000 nM (sheet 'Samples'), CATDS: 2.1059848271292699E-2).
Regarding `CN(c1ccc(NC(=O)NCCN2CCOCC2)cc1)c1ccnc(Nc2ccc(CS(C)(=O)=O)cc2)n1.Cl` [GW830365A], the potency estimated from few doses with FLT3 (CATDS: 0.17522141736576) was 107 nM; in the assay with PLK4 (compound concentrations: 100 nM and 1000 nM (sheet 'Samples'), CATDS: 4.9779081320457601E-2), 1320 nM.
For the molecule `CCn1c(-c2nonc2N)nc2c(C#CC(C)(C)O)nc(O[C@@H](CN)c3ccccc3)cc21.O=C(O)C(F)(F)F` [GSK1007102B], the potency estimated from few doses in the assay on LATS1 (setting [1]) is 23.2 nM; with MARK4 (setting [1]), 768 nM; with PRKAA1 (setting [1]) it was 917 nM; with PRKCD (setting [1]), 173 nM; with PRKCQ (setting [1]) it was 71.9 nM.

Source of the values: PMC11062922 (Nature Chemical Biology, 2023).
